Screening data as filed in PubChem.
Shown are actives, neighbours in structure and some others; about 1.4% of the full set was active somewhere.
Bcl-W Bim block = inhibitors of Bim binding to Bcl-W, primary screen, biochemical, multiplexed, bead-based flow cytometry. Bim peptide-Bcl-W binding. Bcl-2-like protein 2 (Homo sapiens), Q92843. 190,000 tested, 0.02% active. inhibition, % at 10 µM;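 also: 0% = bound tracer without compound and 100% = peptide blocker; higher means less fluorescent Bim peptide bound to Bcl-W beads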
Wee1 stabilizer = Wee1 degradation inhibitors, primary screen, cell-based, HeLa, Wee1K328M-luciferase, luminescence; HeLa Luc-Wee1K328M stability; 100% = proteasome inhibitor MG132 effect; reporter increase, % at 5 µM; 220,000 tested, 1.2% active;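 active = activation above the mean of all tested compounds plus 3 SD, set per screening run, cut at about 8.8% in these data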;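 also: cells exposed to compound for 20 h before luminescence read; 0% = DMSO alone and 100% = MG132 at 30 µM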
Bcl-B Bim block = inhibitors of Bim-Bcl-B binding, primary screen, biochemical, multiplexed, human Bcl-2 family | bead-based flow cytometry, Bim peptide-Bcl-B binding | inhibition, % at 10 µM | 190,000 tested, 0.073% active | AID 951, 2007;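 also: 0% = tracer peptide without compound and 100% = reference inhibitor peptide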
Bcl-XL Bim block = inhibitors of Bim-Bcl-XL binding, primary screen, biochemical, multiplexed, bead flow cytometry, human Bcl-XL; inhibition, % at 10 µM; Bcl-2-like protein 1 (Homo sapiens), Q07817; AID 1007, 2008; Bim peptide-Bcl-XL binding, fluorescence; 190,000 tested, 0.04% active
Target sequence (Q07817 whole entry, looked up): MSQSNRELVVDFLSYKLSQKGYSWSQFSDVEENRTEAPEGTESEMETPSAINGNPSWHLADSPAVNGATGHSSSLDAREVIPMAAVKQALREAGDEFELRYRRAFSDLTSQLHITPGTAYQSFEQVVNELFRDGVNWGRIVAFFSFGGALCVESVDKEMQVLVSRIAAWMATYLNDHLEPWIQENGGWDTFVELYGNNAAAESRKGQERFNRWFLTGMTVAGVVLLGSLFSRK
Bim-Bfl-1 = inhibitors of Bim binding to Bfl-1, primary screen, biochemical, multiplexed, bead-based flow cytometry; 190,000 tested, 0.12% active; inhibition, % at 10 µM; Bim-Bfl-1 binding inhibition; Bcl-2-related protein A1 (Homo sapiens), Q16548;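 also: 0% = wells without compound plus tracer and 100% = blocker peptide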
Target sequence (Q16548 whole entry, looked up): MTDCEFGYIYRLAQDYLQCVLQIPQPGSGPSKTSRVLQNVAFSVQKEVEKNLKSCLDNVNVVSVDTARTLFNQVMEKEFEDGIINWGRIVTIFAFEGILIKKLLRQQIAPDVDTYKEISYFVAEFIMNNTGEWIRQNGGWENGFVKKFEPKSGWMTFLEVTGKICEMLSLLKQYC
Bcl-2 Bim block = inhibitors of Bim-Bcl-2 binding, primary screen, biochemical, multiplexed, human Bcl-2 family. Apoptosis regulator Bcl-2 (Homo sapiens), P10415. Bead-based flow cytometry, Bim peptide-Bcl-2 binding. inhibition, % at 10 µM. 190,000 tested, 0.06% active; in the data active = inhibition above about 40%;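 also: 0% = no compound wells with probe peptide and 100% = reference peptide inhibitor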
Target sequence (P10415 whole entry, looked up): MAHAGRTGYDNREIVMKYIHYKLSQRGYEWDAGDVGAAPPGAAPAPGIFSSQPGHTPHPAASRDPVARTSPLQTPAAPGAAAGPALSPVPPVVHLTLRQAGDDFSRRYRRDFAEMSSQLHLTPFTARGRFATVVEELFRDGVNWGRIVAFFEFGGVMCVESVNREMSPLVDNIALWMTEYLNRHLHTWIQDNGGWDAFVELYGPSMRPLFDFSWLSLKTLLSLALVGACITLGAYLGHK
Wee1 degr conf = Wee1 degradation inhibitors, confirmation, cell-based, HeLa, Wee1K328M-luciferase, luminescence, triplicate; HeLa Luc-Wee1K328M degradation; vehicle 0%, proteasome-blocked wells 100%; shares compounds with Wee1 stabilizer; activation, % at 5 µM; 1,100 tested, 4% active; AID 1410, 2008; in the data active = activation above about 8.9%
An asterisk follows results filed as active; x = no result given. Rule as the data show it, unless noted: active = inhibition above about 40%.

SMILES	Bcl-W Bim block	Wee1 stabilizer	Bcl-B Bim block	Bcl-XL Bim block	Bim-Bfl-1	Bcl-2 Bim block	Wee1 degr conf
CCNC(=O)NC(=O)COC(=O)CCCc1nc2ccccc2s1	1.0	1.5	-2.0	2.0	-1.0	-1.0	x
CC(C)c1nnc(NC(=O)COc2ccccc2[N+](=O)[O-])s1	x	22.5*	x	x	x	x	-1.3
O=C1CCc2cc(S(=O)(=O)NC(Cc3ccccc3)C(=O)NC3CCCCC3)ccc2N1 (stereo not drawn)	-1.0	28.2*	-5.0	-1.0	-11.0	-3.0	-0.5
CCOC(=O)C1(C/C(C)=N/NC(N)=O)CC(C)(C)OC1=O (stereo not drawn)	0.0	4.9	-5.0	-3.0	2.0	0.0	x
CCC1C(=O)N(C)CCc2ccccc21 (stereo not drawn)	0.0	-2.5	-3.0	-2.0	-1.0	2.0	x
O=C(Nc1ccc2c(c1)CCC2)c1ccc(F)cc1	-5.0	17.4*	-3.0	-3.0	-3.0	-2.0	-1.7
Cc1ccccc1NC(=O)c1cc(C(=O)c2cc(Cl)ccc2O)cn(-c2ccccc2C)c1=O	-3.0	13.9*	-7.0	-8.0	0.0	0.0	0.1
CC1=C(C(=O)Nc2ccccc2)C(c2cccnc2)n2ncnc2N1 (stereo not drawn)	-1.0	1.8	-6.0	2.0	-5.0	-6.0	x
O=C(N/N=C/c1ccco1)c1ccccc1OCc1ccc(Br)cc1	0.0	0.1	-3.0	-2.0	2.0	3.0	x
c1cnc(N2CCN(c3nc4ccccc4n4cnnc34)CC2)nc1	1.0	-1.9	-8.0	-1.0	-9.0	-8.0	x
CSc1ccc(/C=N/n2c(Cc3ccc(Br)cc3)n[nH]c2=S)cc1	-3.0	11.1*	-13.0	-5.0	-8.0	-6.0	6.0
Nc1[nH]c(N=NC(=O)c2ccccc2O)c2ccccc12	2.0	14.2*	0.0	-3.0	2.0	3.0	2.3
O=C(O)c1ccc(NS(=O)(=O)c2ccc3c(c2)OCCCO3)cc1	-3.0	2.0	-9.0	-4.0	-8.0	-6.0	x
O=C(N/N=C/C1=Cc2ccccc2OC1)c1ccncc1	x	12.9*	x	x	x	x	-0.8
O=C(CSc1nc(-c2ccco2)cc(C(F)(F)F)n1)N1CCSCC1	-3.0	12.2*	x	-4.0	0.0	-3.0	2.0
COc1cccc(OCC(O)CN2CCC(C)CC2)c1 (stereo not drawn)	-2.0	-0.6	-2.0	-2.0	0.0	0.0	x
CCSc1nnc(NC(=O)c2cc(C)nc3ccccc23)s1	1.0	11.0*	1.0	0.0	-3.0	0.0	1.6
COc1cc(/C=N/NC(=O)c2cc(-c3cccs3)nc3ccccc23)ccc1O	x	11.9*	x	x	x	x	8.1
COc1cccc(C(=O)Nc2ccc(-c3nc4ccccc4o3)c(O)c2)c1	-1.0	11.6*	0.0	-2.0	0.0	0.0	2.4
Cn1cc(/C=C/C(=O)N2CCCC(C(=O)c3ccc(C(C)(C)C)cc3)C2)cn1 (stereo not drawn)	0.0	0.4	-7.0	-3.0	-7.0	-3.0	x
C=CCn1c(SCc2cc(=O)n3cc(C)ccc3n2)nnc1-c1ccc(F)cc1	-5.0	15.1*	-1.0	-10.0	0.0	0.0	2.0
CCOC(=O)c1ccc(NC(=O)C(CC)(CC)C(=O)OCC)cc1	0.0	15.7*	0.0	-3.0	-1.0	2.0	-2.4
CC(C)c1cc(C(F)(F)F)n2nc(C(=O)Nc3ccc(-n4cnnn4)cc3)cc2n1	x	-0.4	x	x	x	x	x
O=[N+]([O-])c1ccc(COc2cccc(CNc3ccc(F)cc3)c2)cc1	-6.0	14.6*	2.0	-3.0	-3.0	-4.0	0.1
Cc1ccc(-c2[nH]ncc2/C=N/n2c(COc3ccccc3)nc3ccccc3c2=O)cc1	-6.0	1.7	-6.0	-5.0	-1.0	-1.0	x
SMILES	Bcl-W Bim block	Wee1 stabilizer	Bcl-B Bim block	Bcl-XL Bim block	Bim-Bfl-1	Bcl-2 Bim block	Wee1 degr conf
O=Cc1ccc(N2CCCC2)c([N+](=O)[O-])c1	2.0	0.3	2.0	-2.0	-2.0	3.0	x
CC1Cc2ccccc2N1CC(=O)NC(c1ccccc1)c1ccccc1 (stereo not drawn)	-3.0	2.4	-3.0	-1.0	0.0	-1.0	x
Cc1[nH]n(-c2ccccc2)c(=O)c1/C=N/NC(=O)c1cccc([N+](=O)[O-])c1	-2.0	-0.4	1.0	0.0	-4.0	-3.0	x
O=C(O)/C(=C/c1ccco1)NC(=O)c1ccccc1	-2.0	0.1	-6.0	-3.0	-15.0	-1.0	x
COc1ccccc1CNCC(=O)Nc1ccc(C(F)(F)F)cc1	x	11.9*	x	x	x	x	0.5
Cc1ccccc1-c1noc(-c2ccc(Cl)cc2)n1	0.0	-2.4	-1.0	1.0	0.0	0.0	x
CCC(=O)N1COC[C@@H]1Cc1ccccc1	-3.0	3.2	-6.0	-8.0	-2.0	-3.0	x
CC(C)(C)NC(=O)C(Cc1ccccc1)NS(=O)(=O)c1ccc2c(c1)CCC(=O)N2 (stereo not drawn)	-6.0	2.5	-1.0	-2.0	-4.0	-3.0	x
Cc1cccc(-c2ncc(CN3CCN(CCC(C)C)C(CCO)C3)cn2)c1 (stereo not drawn)	0.0	2.0	-2.0	-2.0	-6.0	-6.0	x
COc1cc(NCCCC(C)N)c2ncccc2c1 (stereo not drawn)	5.0	29.4*	21.0	3.0	5.0	6.0	-0.1
CC(C)c1ccc(C(=O)NC2=NCCS2)cc1	-5.0	5.5	-7.0	-12.0	-2.0	-1.0	x
Cc1ccc(/C=N/NC(=O)c2ccncc2)o1	0.0	13.4*	-4.0	-2.0	3.0	2.0	2.7
COc1cccc(/C=N/Nc2ccc(S(=O)(=O)O)cc2)c1O	0.0	18.1*	0.0	0.0	3.0	0.0	4.7
CC12CCC(=O)N1C(C(=O)OCC(=O)Nc1ccc(Cl)c(Cl)c1)CS2 (stereo not drawn)	-3.0	20.9*	-6.0	-6.0	-12.0	-5.0	-3.0
CCCC(=O)Nc1nnc(-c2ccco2)s1	1.0	8.7	-8.0	11.0	-11.0	-6.0	x
CCC1CCCCN1Cc1nc(Cc2ccccc2Cl)no1 (stereo not drawn)	x	-1.6	x	x	x	x	x
CN(CCc1ccccn1)C(=S)Nc1ccc(Cl)c(Cl)c1	0.0	15.1*	-15.0	-1.0	-4.0	-2.0	2.9
Cn1c(=N)n(CC(=O)c2ccc(Br)s2)c2ccccc21	1.0	5.9	-6.0	-7.0	-8.0	-7.0	x
Cc1ccc2nc(-c3ccc(NC(=O)COC(=O)c4ccc(Br)o4)cc3)sc2c1	-5.0	7.3	-6.0	-4.0	-2.0	-1.0	x
O=S(=O)(c1ccc(NC(=S)NCc2ccncc2)cc1)N1CCCCC1	x	1.2	x	x	x	x	x
O=C(Nc1ccc2c(c1)OCCO2)c1ccco1	-6.0	2.4	-3.0	-3.0	-5.0	-2.0	x
